# Records with an inconclusive call do not appear. A call without a number means that no potency is given here. Active and inactive are the calls of the source. Unless noted, calls come from the whole dose curve.
# Assays:
# [1] = biological target: Bile acid receptor (Homo sapiens) (UniProt Q96RI1); test: qHTS assay for small molecule antagonists of farnesoid X receptor signaling (AID 588526); note: potency is the fitted concentration of half-maximal effect
# How it was run: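 Beta-lactamase reporter antagonist mode: HEK293T FXR-UAS-bla cells, titrated compound, CDCA stimulation, 16 h 37 C, CCF4 dye 2 h RT. Data normalized to CDCA 50 uM and DMSO; Hill-fit IC50.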
# [2] = biological target: Bile acid receptor (Homo sapiens) (UniProt Q96RI1); test: qHTS assay for small molecule agonists of farnesoid X receptor signaling (AID 588527); conditions: HEK293T FXR-UAS-bla, beta-lactamase ratio, 16 h; activation: stronger effect = higher value; note: series mostly up to about 77 µM
# How it was run: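 Quantitative HTS used FXR-UAS-bla HEK293T cells with 16 h compound incubation at 37 C. EC50 values came from concentration-response curves normalized to chenodeoxycholic acid.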
# [3] = biological target: Peroxisome proliferator-activated receptor delta (Homo sapiens) (UniProt Q03181); test: qHTS assay for small molecule agonists of peroxisome proliferator-activated receptor delta signaling (AID 588534)
# Chain of Peroxisome proliferator-activated receptor delta (Homo sapiens) (Q03181 whole entry, looked up): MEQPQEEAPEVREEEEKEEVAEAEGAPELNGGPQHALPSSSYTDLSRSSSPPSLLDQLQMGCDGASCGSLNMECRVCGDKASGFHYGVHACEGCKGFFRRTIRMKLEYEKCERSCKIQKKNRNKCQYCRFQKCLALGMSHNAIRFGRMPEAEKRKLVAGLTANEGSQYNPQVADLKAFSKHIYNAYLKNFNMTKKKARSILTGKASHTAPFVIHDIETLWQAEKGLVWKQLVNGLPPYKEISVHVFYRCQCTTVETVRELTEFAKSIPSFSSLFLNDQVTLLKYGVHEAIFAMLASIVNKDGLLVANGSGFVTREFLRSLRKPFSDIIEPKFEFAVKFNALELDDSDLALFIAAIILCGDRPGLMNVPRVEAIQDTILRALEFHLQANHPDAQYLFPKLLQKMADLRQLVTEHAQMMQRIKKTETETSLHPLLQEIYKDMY
# How it was run: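 Agonist-mode qHTS; reporter cells, 5 hrs 37 C pre-incubation; compound titration, 18 hrs 37 C; CCF4 dye, 2 hrs RT; fluorescence read. EC50/efficacy via Hill fit.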
# [4] = qHTS assay for small molecule antagonists of peroxisome proliferator-activated receptor delta signaling (AID 588535; active = well fitted inhibition curve with a large enough effect in the signal ratio, with a control signal flat, not every such curve was filed as active; the % refers to the signal ratio;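 for max response: cells co-treated with a PPAR-delta agonist as stimulator during compound exposure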); conditions: HEK293T PPARd-UAS-bla, beta-lactamase FRET ratio, 18 h; 460 nm channel
# How it was run: (§1)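 Titrations were run on PPAR-delta-UAS-bla HEK293T cells in charcoal/dextran-stripped serum, incubated 18 h at 37 C. CCF4 fluorescence (460/530 nm) after 2 h RT; Hill equation yields IC50 and maximal response.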
# [5] = biological target: Peroxisome proliferator-activated receptor delta (Homo sapiens) (UniProt Q03181); test: as above
# How it was run: as §1
# [6] = biological target: Peroxisome proliferator-activated receptor gamma (Homo sapiens) (UniProt P37231); test: qHTS assay for small molecule agonists of peroxisome proliferator-activated receptor gamma signaling (AID 588536; active = well fitted curve in the direction sought with a large enough effect in the signal ratio, with a control signal flat, not every such curve was filed as active; the % refers to the signal ratio)
# Chain of Peroxisome proliferator-activated receptor gamma (Homo sapiens) (P37231 whole entry, looked up): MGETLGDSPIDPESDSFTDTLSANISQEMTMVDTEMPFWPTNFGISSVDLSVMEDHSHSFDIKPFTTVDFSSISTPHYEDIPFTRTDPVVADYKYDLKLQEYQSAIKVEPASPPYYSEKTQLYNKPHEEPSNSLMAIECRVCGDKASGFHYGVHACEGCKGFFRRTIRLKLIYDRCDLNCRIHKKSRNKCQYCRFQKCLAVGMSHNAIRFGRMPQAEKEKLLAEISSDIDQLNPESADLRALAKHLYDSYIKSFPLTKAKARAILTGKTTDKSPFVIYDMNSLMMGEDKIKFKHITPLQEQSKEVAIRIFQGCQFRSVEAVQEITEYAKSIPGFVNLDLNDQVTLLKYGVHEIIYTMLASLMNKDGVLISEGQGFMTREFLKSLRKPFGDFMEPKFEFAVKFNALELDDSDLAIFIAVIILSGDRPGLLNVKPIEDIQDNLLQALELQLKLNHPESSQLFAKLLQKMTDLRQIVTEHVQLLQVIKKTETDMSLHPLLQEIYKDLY
# How it was run: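 Using GeneBLAzer HEK293 cells, response was quantified by CCF4 fluorescence and normalized between basal DMSO (0%) and rosiglitazone 2 uM (100%); curves yielded half-maximal stimulation concentration and efficacy.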
# [7] = biological target: Peroxisome proliferator-activated receptor gamma (Homo sapiens) (UniProt P37231); test: qHTS assay for small molecule antagonists of peroxisome proliferator-activated receptor gamma signaling (AID 588537; active = well fitted inhibition curve with a large enough effect in the signal ratio, with a control signal flat, not every such curve was filed as active; the % refers to the signal ratio;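 note: reporter cells co-stimulated with 50 nM rosiglitazone agonist during compound treatment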)
# How it was run: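 Antagonist-mode β-lactamase reporter screen run as a titration series. HEK293 PPARγ-UAS-bla cells are stimulated with rosiglitazone (50 nM final) for 16 h, then CCF4 is read at 460/530 nm. Data are scaled between DMSO and rosiglitazone and fitted to the Hill equation.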
# [8] = biological target: Vitamin D3 receptor (Homo sapiens) (UniProt P11473); test: qHTS assay for small molecule antagonists of vitamin D receptor signaling (AID 588541);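 note: receptor activated by calcitriol during compound treatment; series mostly up to about 77 µM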
# Chain of Vitamin D3 receptor (Homo sapiens) (P11473 whole entry, looked up): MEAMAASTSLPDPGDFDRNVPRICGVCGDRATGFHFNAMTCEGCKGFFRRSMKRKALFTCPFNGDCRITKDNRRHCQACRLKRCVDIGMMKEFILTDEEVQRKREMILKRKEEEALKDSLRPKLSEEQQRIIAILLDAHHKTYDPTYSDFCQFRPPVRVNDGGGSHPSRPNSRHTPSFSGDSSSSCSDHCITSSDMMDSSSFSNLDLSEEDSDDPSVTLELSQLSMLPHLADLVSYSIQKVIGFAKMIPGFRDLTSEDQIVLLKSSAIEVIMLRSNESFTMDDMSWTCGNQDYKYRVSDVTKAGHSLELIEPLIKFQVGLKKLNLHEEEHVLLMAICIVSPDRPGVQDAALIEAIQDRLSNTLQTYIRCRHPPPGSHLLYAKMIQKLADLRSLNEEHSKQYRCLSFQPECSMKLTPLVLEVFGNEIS
# How it was run: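 Antagonist-mode beta-lactamase reporter assay: HEK293T VDR-UAS-bla cells were exposed to titrated compound alongside 1-alpha,25-dihydroxyvitamin D3 at 3 nM final for 16 h. Values were normalized to the 50 nM agonist control and DMSO basal, with IC50 and efficacy from Hill equation fits.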
# [9] = qHTS assay for small molecule agonists of retinoid X receptor alpha signaling (AID 588544); conditions: HEK293T RXRa-UAS-bla, beta-lactamase reporter, 18 h; 530 nm emission
# [10] = biological target: Retinoic acid receptor RXR-alpha (Homo sapiens) (UniProt P19793); test: as above
# Chain of Retinoic acid receptor RXR-alpha (Homo sapiens) (P19793 whole entry, looked up): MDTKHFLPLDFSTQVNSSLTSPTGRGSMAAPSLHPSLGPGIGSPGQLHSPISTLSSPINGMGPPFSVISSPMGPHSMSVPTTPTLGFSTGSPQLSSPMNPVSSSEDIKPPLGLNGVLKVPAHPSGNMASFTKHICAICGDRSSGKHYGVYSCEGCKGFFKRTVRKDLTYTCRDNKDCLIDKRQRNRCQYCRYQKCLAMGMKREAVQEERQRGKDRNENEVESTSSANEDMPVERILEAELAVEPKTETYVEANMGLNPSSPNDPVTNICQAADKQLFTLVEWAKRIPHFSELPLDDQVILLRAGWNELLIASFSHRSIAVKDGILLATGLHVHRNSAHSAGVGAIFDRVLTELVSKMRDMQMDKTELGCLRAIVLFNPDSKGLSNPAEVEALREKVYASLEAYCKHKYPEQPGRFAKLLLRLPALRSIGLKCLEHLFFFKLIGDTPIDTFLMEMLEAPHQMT
# [11] = biological target: Thyroid hormone receptor beta (Homo sapiens) (UniProt P10828); test: qHTS assay for small molecule agonists of thyroid hormone receptor beta signaling (AID 588545)
# Chain of Thyroid hormone receptor beta (Homo sapiens) (P10828 whole entry, looked up): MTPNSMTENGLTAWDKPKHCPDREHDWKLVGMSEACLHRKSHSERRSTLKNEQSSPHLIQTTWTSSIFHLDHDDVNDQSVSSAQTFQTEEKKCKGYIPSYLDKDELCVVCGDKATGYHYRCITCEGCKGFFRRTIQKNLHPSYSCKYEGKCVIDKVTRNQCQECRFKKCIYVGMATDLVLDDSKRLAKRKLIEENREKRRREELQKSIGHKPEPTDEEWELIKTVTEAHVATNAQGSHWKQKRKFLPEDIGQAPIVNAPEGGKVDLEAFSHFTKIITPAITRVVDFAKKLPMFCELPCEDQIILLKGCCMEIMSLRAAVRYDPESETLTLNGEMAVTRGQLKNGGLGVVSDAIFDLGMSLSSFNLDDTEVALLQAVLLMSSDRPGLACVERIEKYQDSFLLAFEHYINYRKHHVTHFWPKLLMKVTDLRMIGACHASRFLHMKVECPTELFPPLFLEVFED
# How it was run: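 TR-UAS-bla GripTite HEK 293 cells (2500/well, medium with 2% charcoal/dextran FBS) were treated in agonist mode for 18 h at 37 C, titrated. Beta-lactamase was read by CCF4 ratio after 2 h; normalized to 10 nM T3 (100%) and DMSO, Hill-fitted for EC50 and efficacy.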
# [12] = qHTS assay for small molecule antagonists of retinoid X receptor alpha signaling (AID 588546; active = well fitted inhibition curve with a large enough effect in the signal ratio, with a control signal flat, not every such curve was filed as active; the % refers to the signal ratio;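 note: cells stimulated with 9-cis-retinoic acid as agonist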); conditions: HEK293T RXRa-UAS-bla, beta-lactamase ratio, antagonist mode; measured here: W530 green channel, cytotoxicity proxy
# How it was run: (§2)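 Beta-lactamase reporter inhibition, read as CCF4 fluorescence ratio (ex 405, em 460/530 nm) after 2 h at RT. HEK293T UAS-bla cells, 2500/well, were stimulated with 9-cis-RA at 500 or 100 nM final alongside test compound for 18 h at 37 C.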
# [13] = biological target: Retinoic acid receptor RXR-alpha (Homo sapiens) (UniProt P19793); test: as above; conditions: HEK293T RXRa-UAS-bla, beta-lactamase ratio, antagonist mode
# How it was run: as §2
# [14] = biological target: Thyroid hormone receptor beta (Homo sapiens) (UniProt P10828); test: qHTS assay for small molecule antagonists of thyroid hormone receptor beta signaling (AID 588547; active = well fitted inhibition curve with a large enough effect in the signal ratio, with a control signal flat, not every such curve was filed as active; the % refers to the signal ratio;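 note: cells stimulated with 0.4 nM T3 agonist during compound exposure; series mostly up to about 77 µM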); conditions: TR-UAS-bla HEK293, beta-lactamase ratio, antagonist mode, 18 h
# How it was run: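 Inhibition of T3-driven (0.4nM final) beta-lactamase reporter activity was measured over 0.59 nM to 92 uM compound after 18 h at 37 C. The cells were GripTite HEK293 TR-UAS-bla in charcoal/dextran-stripped serum, with CCF4 ratio read-out and IC50 from Hill fits.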
# [15] = qHTS assay for small molecule activators of the p53 signaling pathway (AID 651743; active = well fitted activation curve with a large enough effect in the signal ratio, not every such curve was filed as active; the % refers to the signal ratio; note: series mostly up to about 92 µM); conditions: HCT-116 p53RE-bla, beta-lactamase FRET ratio, 16 h; activation: stronger effect = higher value
# How it was run: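 After 16 hours compound treatment at 37 C, HCT-116 cells stably expressing p53RE-driven beta-lactamase were loaded with LiveBLAzer B/G FRET substrate for 2 hours at room temperature. Fluorescence intensity served as the p53 activation read-out.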
# [16] = qHTS assay for environmental chemicals that activate the Aryl hydrocarbon Receptor (AhR) signaling pathway (AID 651777; active = well fitted curve in the direction sought with a large enough effect; an effect the other way counts as inactive or inconclusive; note: nearly all actives have a fitted effect of over 15% in size); conditions: 1A2-DRE human hepatoma cells, luciferase, 24 h; activation: stronger effect = higher value
# How it was run: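 Quantitative HTS in stably transfected human liver-derived cells whose luciferase gene sits downstream of the CYP1A2 promoter and dioxin response element. After 24 hr exposure at 37 C, One-Glo luminescence was measured.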
# [17] = biological target: Peroxisome proliferator-activated receptor alpha (Homo sapiens) (UniProt Q07869); test: qHTS assay for small molecule agonists of the peroxisome proliferator-activated receptor alpha (PPARalpha) signaling pathway (AID 651778; active = well fitted curve in the direction sought with a large enough effect; an effect the other way counts as inactive or inconclusive); conditions: PathHunter PPARalpha complementation, chemiluminescence, 6 h; max response: stronger effect = higher value
# Chain of Peroxisome proliferator-activated receptor alpha (Homo sapiens) (Q07869 whole entry, looked up): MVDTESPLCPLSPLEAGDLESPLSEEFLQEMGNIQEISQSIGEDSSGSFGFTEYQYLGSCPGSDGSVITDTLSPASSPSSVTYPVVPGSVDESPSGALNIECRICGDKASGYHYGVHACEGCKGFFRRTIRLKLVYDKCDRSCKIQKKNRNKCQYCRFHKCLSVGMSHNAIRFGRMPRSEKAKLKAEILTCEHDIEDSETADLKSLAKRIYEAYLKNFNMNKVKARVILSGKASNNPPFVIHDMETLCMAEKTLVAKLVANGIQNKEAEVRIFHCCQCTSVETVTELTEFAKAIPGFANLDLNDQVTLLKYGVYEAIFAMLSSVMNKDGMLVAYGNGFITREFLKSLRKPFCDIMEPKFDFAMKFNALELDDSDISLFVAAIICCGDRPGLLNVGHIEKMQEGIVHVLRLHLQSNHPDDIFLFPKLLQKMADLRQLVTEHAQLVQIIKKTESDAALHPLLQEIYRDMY
# How it was run: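 Chemiluminescence from complemented enzyme reported PPARalpha activation in cells after 6 hr of compound treatment at 37 C. The detection reagent was incubated for 60 min at room temperature, and compounds were scored as agonists.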
# [18] = qHTS assay for small molecule agonists of the antioxidant response element (ARE) signaling pathway measured by Nrf2-dependant transcriptional activity (AID 720636; active = well fitted curve in the direction sought with a large enough effect in the repeat runs; an effect the other way counts as inactive or inconclusive)
# How it was run: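 Quantitative HTS format in HepG2 cells stably expressing an ARE-luciferase reporter; 16 hr compound treatment at 37 C, luciferase signal detected with ONE-Glo.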
# [19] = qHTS assay for small molecule agonists of the antioxidant response element (ARE) signaling pathway measured by Nrf2-dependant transcriptional activity - cell viability counter screen (AID 720653; active = well fitted curve in the direction sought with a large enough effect in the repeat runs; an effect the other way counts as inactive or inconclusive); conditions: ARE-bla HepG2 viability, CellTiter-Glo ATP luminescence, 16 h; max response: stronger effect = lower value
# How it was run: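 Cytotoxicity counter screen: intracellular ATP quantified by CellTiter-Glo luminescence in the same ARE-bla HepG2 plates, after 16 h compound exposure and a 2 h beta-lactamase substrate step.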
# [20] = qHTS assay for cell viability of HEK293 cells (AID 743288; active = well fitted curve in the direction sought with a large enough effect; an effect the other way counts as inactive or inconclusive; note: nearly all actives have a fitted effect of over 50% in size); conditions: ATP luminescence (CellTiter-Glo), 18 h; max response: stronger effect = lower value
# How it was run: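 Quantitative high-throughput screen: compounds were pinned onto parental HEK293 cells (2,000 per well) after a minimum 5 h settling at 37 C, incubated 18 h at 37 C, and intracellular ATP measured by luciferase luminescence.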
# [21] = qHTS assay for cell viability of the p53RE-bla HCT-116 cell line (AID 743292; active = well fitted curve in the direction sought with a large enough effect; an effect the other way counts as inactive or inconclusive; note: nearly all actives have a fitted effect of over 55% in size)
# How it was run: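 Viability of compound-treated p53RE-bla HCT-116 cells is taken from ATP-dependent luciferase luminescence. Treatment lasts 16 h at 37 C after a 5 h settling period; detection follows 30 min at room temperature.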
# [22] = biological target: Vitamin D3 receptor (Homo sapiens) (UniProt P11473); test: qHTS assay for small molecule agonists of vitamin D receptor signaling (AID 588543)
# How it was run: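 qHTS in agonist mode: compound titrations stimulate a VDR-driven β-lactamase reporter in HEK293T cells over 16 h at 37 °C. Response normalized to 50 nM 1α,25-dihydroxyvitamin D3 = 100%, DMSO = 0%; Hill fitting gives EC50 and maximal response.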
# [23] = qHTS assay for small molecule agonists of the antioxidant response element (ARE) signaling pathway (AID 651741; active = well fitted activation curve with a large enough effect in the signal ratio; the % refers to the signal ratio)
# How it was run: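 Beta-lactamase reporter under ARE control in HepG2 cells, 2,000 per well, was induced by 16 h compound treatment at 37 C. Read-out was fluorescence from LiveBLAzer B/G FRET substrate after 2 h at room temperature.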
# [24] = biological target: Nuclear receptor subfamily 1 group I member 2 (Rattus norvegicus) (UniProt Q9R1A7); test: qHTS assay for small molecule activators of the rat pregnane X receptor (rPXR) signaling pathway (AID 651751; call rule not given here); conditions: rPXR reporter cells, luciferase (One-Glo), 24 h
# Chain of Nuclear receptor subfamily 1 group I member 2 (Rattus norvegicus) (Q9R1A7 whole entry, looked up): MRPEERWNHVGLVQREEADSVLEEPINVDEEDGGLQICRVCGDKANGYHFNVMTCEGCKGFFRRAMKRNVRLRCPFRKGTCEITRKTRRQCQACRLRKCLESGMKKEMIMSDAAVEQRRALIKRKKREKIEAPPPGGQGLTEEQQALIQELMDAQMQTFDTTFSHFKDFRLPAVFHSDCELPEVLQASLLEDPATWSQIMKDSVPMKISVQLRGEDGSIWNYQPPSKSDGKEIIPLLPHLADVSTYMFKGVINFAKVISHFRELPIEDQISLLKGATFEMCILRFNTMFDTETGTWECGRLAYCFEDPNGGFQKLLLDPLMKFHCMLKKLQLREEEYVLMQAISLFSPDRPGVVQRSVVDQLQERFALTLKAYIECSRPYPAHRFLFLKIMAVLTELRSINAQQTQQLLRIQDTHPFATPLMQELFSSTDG
# [25] = qHTS assay for small molecule activators of the human pregnane X receptor (PXR) signaling pathway (AID 720659; call rule not given here)
# [26] = qHTS assay for small molecule activators of the nuclear factor-kappa B (NF-kB) signaling pathway (AID 651749; active = well fitted activation curve with a large enough effect in the signal ratio; the % refers to the signal ratio; note: series mostly up to about 77 µM); conditions: NF-kB-bla ME-180 cells, beta-lactamase FRET ratio, 16 h; activation: stronger effect = higher value
# How it was run: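 Activation measured after 16 hr compound treatment at 37C, 5% CO2, of 2,000 ME-180 cells/well stably expressing an NF-kB response element–driven beta-lactamase reporter, via FRET-disruption fluorescence.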
# Chain of Bile acid receptor (Homo sapiens) (Q96RI1 whole entry, looked up): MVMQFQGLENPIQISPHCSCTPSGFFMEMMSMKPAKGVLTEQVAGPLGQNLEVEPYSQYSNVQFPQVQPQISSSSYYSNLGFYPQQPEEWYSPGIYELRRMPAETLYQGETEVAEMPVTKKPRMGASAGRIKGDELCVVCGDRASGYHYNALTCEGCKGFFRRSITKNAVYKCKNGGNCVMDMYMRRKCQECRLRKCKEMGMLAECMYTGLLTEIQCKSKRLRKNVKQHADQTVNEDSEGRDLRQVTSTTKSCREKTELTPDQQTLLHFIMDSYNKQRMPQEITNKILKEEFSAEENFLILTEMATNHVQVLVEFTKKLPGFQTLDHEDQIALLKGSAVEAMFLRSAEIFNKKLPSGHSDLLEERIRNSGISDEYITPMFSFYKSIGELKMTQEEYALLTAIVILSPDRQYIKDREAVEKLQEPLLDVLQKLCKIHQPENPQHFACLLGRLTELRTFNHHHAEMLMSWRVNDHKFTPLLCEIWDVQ
structure (smiles),measurement,setting,value
COc1cccc(C(=O)NN(C(=O)c2cc(C)cc(C)c2)C(C)(C)C)c1C,Potency,[1],inactive
same,activation,[2],4% (inactive)
same,outcome,[3],inactive
same,max response,[4],-0.516%
same,Potency,[5],inactive
same,Potency,[6],inactive
same,Potency,[7],inactive
same,Potency,[8],inactive
same,max response,[9],-2.17%
same,Potency,[10],inactive
same,Potency,[11],inactive
same,max response,[12],-5.99%
same,max response,[13],-0.788% (inactive)
same,activity change % (negative = inhibition),[14],-4.61% (inactive)
same,activation,[15],-3.69% (inactive)
same,activation,[16],1.74% (inactive)
same,max response,[17],0.438% (inactive)
same,Potency,[18],inactive
same,max response,[19],2.48% (inactive)
same,max response,[20],-4.45% (inactive)
same,Potency,[21],inactive
Cc1ccn2nc(S(=O)(=O)Nc3c(F)cccc3F)nc2n1,Potency,[1],inactive
same,activation,[2],-2.19% (inactive)
same,outcome,[3],inactive
same,max response,[4],35.3%
same,Potency,[5],inactive
same,Potency,[6],inactive
same,Potency,[7],inactive
same,Potency,[8],inactive
same,outcome,[22],inactive
same,max response,[9],-22%
same,Potency,[10],inactive
same,max response,[12],2.3%
same,max response,[13],-2.18% (inactive)
same,Potency,[23],inactive
same,activation,[16],-0.461% (inactive)
same,max response,[17],0.276% (inactive)
same,max response,[19],14.2% (inactive)
same,max response,[20],-3.63% (inactive)
same,Potency,[21],inactive
same,max response,[24],-3.4% (inactive)
same,outcome,[25],inactive
C[Si](Cn1cncn1)(c1ccc(F)cc1)c1ccc(F)cc1,Potency,[1],22.4 µM (active)
same,activation,[2],2.34% (inactive)
same,Potency,[7],inactive
same,Potency,[8],inactive
same,outcome,[22],inactive
same,Potency,[11],inactive
same,activation,[15],-4.21% (inactive)
same,activation,[16],6.54% (inactive)
same,max response,[17],-0.864% (inactive)
same,Potency,[18],inactive
same,max response,[19],-21.1% (inactive)
same,Potency,[21],inactive
Nc1nc(N)nc(N)n1,Potency,[1],inactive
same,activation,[2],0.442% (inactive)
same,outcome,[3],inactive
same,max response,[4],16%
same,Potency,[5],inactive
same,Potency,[6],inactive
same,Potency,[7],inactive
same,Potency,[8],inactive
same,outcome,[22],inactive
same,max response,[9],-6.58%
same,Potency,[10],inactive
same,Potency,[11],inactive
same,max response,[12],-0.207%
same,max response,[13],-7.03% (inactive)
same,activity change % (negative = inhibition),[14],-6.25% (inactive)
same,Potency,[23],inactive
same,activation,[15],-2.16% (inactive)
same,activation,[26],-1.8% (inactive)
same,activation,[16],-1.1% (inactive)
same,max response,[17],-3.29% (inactive)
same,Potency,[18],inactive
same,max response,[20],-12% (inactive)
same,Potency,[21],inactive
same,max response,[24],-3.43% (inactive)
same,outcome,[25],inactive

# Source: PubChem BioAssay (NCATS)
